Source: PubChem
GLS inh: qHTS for Inhibitors of Glutaminase (GLS); 410,000 compounds, 0.21% hits; AID 624170, 2012; Potency, µM (doses to about 45.5 µM), inactives show at the highest dose activity change, negative = inhibition, most hits filed as inhibitors; Glutaminase kidney isoform, mitochondrial (Homo sapiens), O94925; GLS enzymatic activity, qHTS titration; further: on the % scale 0 is the no-effect control and ±100 the full control effect
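Compounds were pin-transferred onto hKGA, after which L-glutamine (1 mM solution) and a detection mix of glutamate oxidase, HRP and Amplex Red were added. Initial and 30 min RT fluorescence reads were collected.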
G9a block: qHTS Assay for Inhibitors of Histone Lysine Methyltransferase G9a. Histone-lysine N-methyltransferase EHMT2 (Homo sapiens), Q96KQ7. G9a H3K9 monomethylation, AlphaScreen, 2 h. Potency, µM (top dose mostly 102 µM), for the others: at the top dose activity, negative = inhibition, usual class: inhibitors. 350,000 compounds, 8.8% hits. AID 504332, 2011; further: on the % scale 0 is the no-effect control and ±100 the full control effect; nearly all actives have a fitted effect of over 75% in size
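Readings reflect AlphaScreen signal from monomethyl-H3K9 antibody detection. HMT at 20 nM; substrate b-H3K9 500 nM; cofactor SAM 20 uM; 2 h RT reaction; compounds tested as titrations in qHTS with 15 min preincubation.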
JMJD2A Tudor inh: qHTS Assay for Inhibitors of JMJD2A-Tudor Domain; AlphaScreen JMJD2A-Tudor / H3K4me3 peptide binding; Potency, µM (series often up to 114 µM), for the others: at the top dose activity change, negative = inhibition, actives largely listed as inhibitors; AID 504339, 2011; 390,000 compounds, 4.4% hits; further: on the % scale 0 is the no-effect control and ±100 the full control effect; nearly all actives have a fitted effect of over 50% in size
HP1b binding inh: HTS for Inhibitors of HP1-beta Chromodomain Interactions with Methylated Histone Tails | Chromobox protein homolog 1 (Homo sapiens), P83916 | AlphaScreen HP1-beta / biotin-H3K9me3 peptide binding | Potency, µM (series often up to 114 µM), for inactives: top-dose activity change, negative = inhibition, usual class: inhibitors | 390,000 compounds, 0.56% hits | AID 540317, 2011; further: nearly all actives have a fitted effect of over 70% in size
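HP1-beta protein (50 nM final) preincubated 30 min at room temperature with biotinylated H3(1-18)K9me3 peptide (50 nM) in PBS pH 7.4, 0.01% Tween-20, then compound added for 30 min. AlphaScreen streptavidin donor/nickel chelate acceptor beads (10 ug/mL final), 30 min dark, luminescence read.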
BAZ2B inh: qHTS Assay for Inhibitors of BAZ2B. Bromodomain adjacent to zinc finger domain protein 2B (Homo sapiens), Q9UIF8. AlphaScreen BAZ2B-H3K14Ac peptide displacement. Potency, µM (doses to about 114 µM), inactives show top-dose activity change, negative = inhibition, usual class: inhibitors. 360,000 compounds, 4.4% hits; further: on the % scale 0 is the no-effect control and ±100 the full control effect; nearly all actives have a fitted effect of over 60% in size
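BAZ2B (50 nM) with biotin-H3(5-23)K14Ac peptide (50 nM) in PBS pH 7.4, 0.01% Tween-20, preformed 30 min, then compound 30 min at room temperature; top concentration 110uM. AlphaScreen streptavidin donor/nickel chelate acceptor beads (10 ug/mL final), 20 min dark, signal read.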
An asterisk follows results filed as active; ? = inconclusive; / = no result shown; [ ] = another dose, or the depositor's remark. Most compounds without a hit are left out; they make up all but 10% or so of the library. The call rests on the fitted dose curve; in most records, active means well fitted curve in the direction sought with a large enough effect; inconclusive means small, poorly fitted or top-dose-only effect, or another doubt; inactive means no such curve, though single readings can be large; an effect the other way counts as inactive or inconclusive. Potency means the concentration at half of the fitted maximal effect.

SMILES	GLS inh	G9a block	JMJD2A Tudor inh	HP1b binding inh	BAZ2B inh
Cc1ccc(CNC(=O)c2sc3ccc(S(=O)(=O)N4CCCCC4)cc3c2N)cc1	/	45µM*	/	/	0%
Cc1ccc(S(=O)(=O)N2CCc3ccccc3C2)cc1	-5%	103%	31%	38%	37%
CC(=O)Oc1ccc(Cn2c(C)c(C(=O)NC3CC3)sc2=O)cc1	4%	/	/	/	/
Cc1cccc(NC(=O)CSc2ccc(-c3ccccn3)nn2)c1C	2%	7%	8.9µM*	28%	2.8µM*
CCOc1ccc(-n2c(=O)c3c(C)c(C(=O)N(C)C)sc3n(CC(=O)Nc3c(C)cc(C)cc3C)c2=O)cc1	-3%	8%[59 µM]	-20%	9%	-9%
COc1cccc(NC(=O)CN(C)C(C)C(=O)N2CCCCC2)c1 (centres undefined)	-11%	/	0.32µM*	?	/
O=C(CCN1Cc2ccccc2C1)c1ccc2c(c1)OCCO2	40%	8.9µM*	?	14%	-12%
COc1ccc(CC(=O)NCC(c2cccs2)S(=O)(=O)c2ccc(Cl)cc2)cc1 (centres undefined)	?	8.9µM*	18µM*	10µM*	?
Cn1c(=O)n(Cc2ccccc2)c(=O)c2c1nc1n2CCCN1Cc1ccccc1	-8%	9%[59 µM]	-14%	-9%	-12%
CCOc1cc2[nH]c(=S)n(CCCN3CCN(C)CC3)c(=O)c2cc1OCC	-2%	/	-4%[11.4 µM]	54%	/
O=C(O)CSc1nnc(Cc2ccccc2)n1Cc1ccccc1	-2%	-29%[2.33 µM]	-18%	28%	-7%
CC(C)c1ccc(N2C(=O)CC(NNC(=O)c3cccnc3)C2=O)cc1 (centres undefined)	?	56µM*	-3%	40%	-21%
CN1CCN(S(=O)(=O)c2cccc(C(=O)Oc3cccc(Br)c3)c2)CC1	-32%	?	-32%	9%	?
Cc1cccnc1NC(=O)Nc1cccc2ccccc12	-6%	7.1µM*	-15%	10%	-2%
Cc1c(OCc2nn[nH]n2)ccc2c(-c3ccccc3)cc(=O)oc12	52%	50µM*	-4%	31%	6%
COc1ccc2nc(C)cc(SCC(=O)N/N=C/c3cccc4ccccc34)c2c1	1%	9%[59 µM]	-21%	14%	8%
O=C(NC(=S)Nc1ccccc1O)c1cncc(Br)c1	?	/	-13%	-7%	/
CC(C)(C)c1ccc(C(=O)Nc2nnc3n2CCS3)cc1	-7%	53%[59 µM]	-4%	24%[57 µM]	2%
CN1\C(=C/C=C/C=C/C=[N+](C)C)C(C)(C)c2ccccc21	-14%	11µM*	50µM*	?	11µM*
COc1ccc(O)c(CN2CCN(C/C=C/c3ccccc3)CC2)c1	24%	?	56µM*	-20%	?
COc1ccc(C2c3sc(=O)[nH]c3SCC2C(N)=O)cc1 (centres undefined)	30%	-30%	-21%[11.4 µM]	42%	-14%
Cc1ccc(-n2nnnc2CNC(=O)c2ccc(F)cc2)cc1C	3%	5%[59 µM]	-17%	26%[57 µM]	8%
CCOC(=O)c1c(-c2ccc(C)o2)csc1NC(=O)COC(=O)c1ccc(NC(N)=O)cc1	11%	3.5µM*	?	-1%	79µM*
CC(=O)NC(c1ccc(Cl)cc1Cl)c1ccc2cccnc2c1O (centres undefined)	0%	/	28µM*	-3%	28µM*
CCn1nc(C)c(CCN(C)C(=O)Nc2cc(C)cc(C)c2)c1C	-12%	8%[12.7 µM]	0%	?	-12%
CCCOc1ccc(C2C(=O)N(C3CCCCC3)CC(=O)N2CCCOCC)cc1OC (centres undefined)	-11%	7.9µM*	8%	36%	5%
CCNc1c(C(=O)O)ccc2c1C(=O)c1ccccc1C2=O	0%	?	-27%	-30%	35µM*
CCn1cc(C(=O)NCCc2ccc(OC)c(OC)c2)c(=O)c2cc(S(=O)(=O)N3CCc4ccccc4C3)ccc21	-13%	?	-18%	8%	/
